Screens deposited in PubChem by National Center for Advancing Translational Sciences (NCATS).
Rango dissoc inh: prevents RanGTP from dissociating the Rango-importin beta complex | Potency, µM (highest dose often 46.1 µM), for the others: at the highest dose activity change, negative = inhibition | 0.071% of 340,000 active | O95149+P62826 | Biochemical FRET Rango-importin beta, RanGTP-induced dissociation | AID 540253; calls by dose curve; also: % of control where 0% means no effect; nearly all actives have a fitted effect of over 45% in size
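Two FRET readings bracket the reaction: one 5 min after compound meets Rango–importin beta, another 45 min after RanGTP-RCC1 (0.6 uM Ran, 0.2 uM RCC1, 2 mM GTP) is added. Only the second defines inhibition.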
Rango complex inh: Rango-importin beta binding inhibition. Q14974. Rango CFP/YFP FRET sensor + importin beta, 45 min. Potency, µM (doses to about 92.2 µM), for inactives: top-dose inhibition of complex formation. 0.031% of 340,000 active. AID 540263; calls by dose curve;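 also: 0% = DMSO wells and 100% = buffer wells lacking importin beta; nearly all actives have a fitted effect of over 15% in size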
Target sequence (Q14974 whole entry, looked up): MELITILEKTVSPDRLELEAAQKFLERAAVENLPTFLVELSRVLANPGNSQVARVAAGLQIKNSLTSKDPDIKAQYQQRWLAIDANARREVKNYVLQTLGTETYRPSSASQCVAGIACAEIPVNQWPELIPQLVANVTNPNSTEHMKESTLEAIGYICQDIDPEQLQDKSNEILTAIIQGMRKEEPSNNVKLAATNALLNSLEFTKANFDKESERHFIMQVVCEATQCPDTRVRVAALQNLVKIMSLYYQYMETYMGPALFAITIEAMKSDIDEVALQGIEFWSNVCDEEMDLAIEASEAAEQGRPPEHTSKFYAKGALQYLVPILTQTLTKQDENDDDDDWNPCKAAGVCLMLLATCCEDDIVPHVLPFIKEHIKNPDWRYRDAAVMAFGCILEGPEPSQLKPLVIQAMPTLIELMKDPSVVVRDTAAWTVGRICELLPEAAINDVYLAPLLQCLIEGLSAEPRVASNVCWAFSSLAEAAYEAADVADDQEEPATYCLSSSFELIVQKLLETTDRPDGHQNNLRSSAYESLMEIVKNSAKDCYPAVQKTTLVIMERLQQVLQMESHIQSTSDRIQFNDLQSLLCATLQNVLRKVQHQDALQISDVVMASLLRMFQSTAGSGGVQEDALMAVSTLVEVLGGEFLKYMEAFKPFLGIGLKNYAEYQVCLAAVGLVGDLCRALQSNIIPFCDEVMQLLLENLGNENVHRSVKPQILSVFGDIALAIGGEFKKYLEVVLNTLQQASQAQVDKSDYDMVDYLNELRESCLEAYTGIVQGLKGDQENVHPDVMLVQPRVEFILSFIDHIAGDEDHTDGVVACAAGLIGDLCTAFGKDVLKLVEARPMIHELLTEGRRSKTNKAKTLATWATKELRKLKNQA
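FRET biosensor (snurportin 1 IBB flanked by EYFP and cerulean), 50 nM, with compound 5 min, then 0.125 microM importin beta in PBS, 1 mM DTT, 0.02% Tween-20, 0.1% BSA. CFP/YFP ratio read after 45 min at room temperature; pre-read flags interference.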
Nrf2 activator: Nrf2 pathway activation; AREc32 ARE-luciferase reporter (MCF7-derived line), luminescence, 24 h; Potency, µM (series often up to 46.1 µM), for inactives: top-dose activation, most hits filed as activators; 0.31% of 410,000 active; AID 624171; also: % of control where 0% means no effect; nearly all actives have a fitted effect of over 65% in size
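Reporter line AREc32 (ARE-Fluc), seeded overnight in OPTI-MEM with 5% FBS; compound pin-transferred, 24 hr at 37 deg C, 5% CO2; luminescent read-out.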
Nrf2 inh: Nrf2 pathway inhibition. Potency, µM (doses to about 46 µM), without a hit: at the top dose activity change, negative = inhibition, usual class: inhibitors. A549 ARE-Fluc reporter, luciferase luminescence, 18-24 h. 2.1% of 360,000 active; also: % is scaled to controls: 0 for no effect and ±100 for the full control effect; nearly all actives have a fitted effect of over 60% in size
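A549 ARE_Fluc cells, 5000/well, 5% FBS OPTI-MEM; compounds in dose-response, 18-24 h at 37 °C/5% CO2; CellTiter-Fluor viability read (Ex 405/Em 525), then BugLite luciferase luminescence = Nrf2 activity.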
A549 tox: counter-screen for Nrf2 inhibitors: cytotoxicity in A549 cells | A549 ARE-Fluc cells, CellTiter-Fluor viability, 18-24 h | Potency, µM (top dose mostly 46 µM), for the others: at the top dose activity change, negative = cytotoxicity, hits mostly inhibitors | 0.16% of 390,000 active; also: % is scaled to controls: 0 for no effect and ±100 for the full control effect
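A549 ARE_Fluc cells in 5% FBS OPTI-MEM were exposed to compounds in concentration-response for 18-24 h at 37 deg C. Viability was read by CellTiter-Fluor fluorescence (Ex 405/Em 525) after 30 min, before the luciferase read.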
Starred values were filed as active, the others as inactive; ? = inconclusive; / = no result given; ! = a repeat was not active; [ ] = remark or other dose. In the library only some 2.3% were active in any assay of this set; here they are far more common. Unless noted, calls follow the shape of the dose curve; as a rule, active = well fitted curve in the direction sought with a large enough effect; inconclusive = small, poorly fitted or top-dose-only effect, or another doubt; inactive = no such curve, though single readings can be large; an effect the other way counts as inactive or inconclusive. Potency is read from the fitted curve at half-maximal effect.

SMILES	Rango dissoc inh	Rango complex inh	Nrf2 activator	Nrf2 inh	A549 tox
Cc1csc2ncnc(N3CCN(S(=O)(=O)c4cccc(C(F)(F)F)c4)CC3)c12	-4%	0%	-1%	5.2µM*	-21%
O=C(/C(=C/c1ccc(Cl)cc1)c1nc2ccccc2[nH]1)c1ccccc1	-6%	5%	?	?	?
O=C(/C=C/c1ccc(Cl)cc1Cl)Nc1ccc(CN2CCOCC2)cc1	3%	0%	0%	7.3µM*	-12%
CCc1nnc(NC(=O)c2ccc(S(=O)(=O)N3CCc4ccccc4C3)cc2)s1	-6%	-1%	0%	?	1%
C=C1C(=O)[C@]23C[C@H]1CCC2[C@@]1(C)C(C[C@@H]3O)[C@](C)(C(=O)OC)CC[C@@H]1OC(C)=O (some centres undefined)	/	/	-5%	/	/
COc1ccc([N+](=O)[O-])cc1NC(=O)c1ccco1	-5%	0%	3.2µM*	-21%	1%
CCOc1cc(C(=O)Nc2c(NC)c3ccccc3oc2=O)cc(OCC)c1OCC	/	/	4%	25%	1%
Oc1cccc(C=NNc2ccccn2)c1	1%	-2%	13µM*	-2%	-1%
CC(=O)Nc1cc[n+](CC(=O)c2ccc(Cl)cc2)cc1	-24%	5%	1%	23µM*	-2%
FCCCOc1ccc(-c2nccc(-c3ccccn3)n2)cc1	0%	1%	13%	?	11%
COC(=O)C1=C(C)NC(=S)N(C(C)=O)C1c1ccc(OC)c(OC)c1 (centres undefined)	?	0%	0%	15µM*	-13%
CC(C)(C)CC(C)(C)NC(=O)CSCC(=O)Nc1ccc2ccccc2c1	9%	4%	13%	16µM*	?
CN(CCCS(=O)(=O)[O-])c1ccc(/C=C/c2ccc3ccccc3[n+]2C)cc1	-13%	2%	0%	-34%	-10%
COc1cc(NC(=S)NCCC(c2ccccc2)c2ccccc2)cc(OC)c1	-12%	8%	2%	23µM*	?
Cc1cc(C)n(-c2ccc3cccc(NS(C)(=O)=O)c3n2)n1	1%	2%	0%	5.2µM*	-10%
CS(=O)(=O)N1CCN(c2nnc(-c3ccccc3)c3ccccc23)CC1	21%	-4%	0%	-21%	-3%
O=C(Nc1cccnc1)c1ccc(COc2ccccc2Br)cc1	0%	-1%	0%	13µM*	-27%
CCc1cc(C(=O)OC)c(NC(=O)CSc2nccn2C)s1	2%	1%	6%	2%	0%
CCn1c(SCC(=O)N/N=C/c2c[nH]c3ccccc23)nnc1-c1ccc(C(C)(C)C)cc1	-10%	2%	0%	16µM*	?
CCC(=O)/C=C1/Sc2ccc(OC)cc2N1CCO	-8%	2%	0%	0%	-4%
COc1ccccc1-c1cc(C(F)(F)F)nc(S(=O)(=O)CCCC(=O)Nc2cccnc2Cl)n1	2%	2%	-3%	21µM*	?
O=C1/C(=C/c2cccs2)SC(=S)N1c1cccc(O)c1	0%	0%	9%	13%	-2%
Cc1cc(C)c(NS(=O)(=O)c2cccc3cccnc23)c(C)c1	17%	0%	0%	0%	0%
COc1ccc(-c2nnn(CC(=O)N3CCN(c4ccc(F)cc4)CC3)n2)cc1	-1%	-1%	0%	11%	2%
O=C(C1CCC(CNS(=O)(=O)c2ccc(Br)s2)CC1)N1CCN(c2ccc(F)cc2)CC1 (centres undefined)	/	/	3%	?	1%
SMILES	Rango dissoc inh	Rango complex inh	Nrf2 activator	Nrf2 inh	A549 tox
CCC(C)(C)c1ccc(OCCCC[n+]2ccccc2)c(C(C)(C)CC)c1	9%	6%	-3%	23µM*	?
O=S1(=O)Nc2c(ccc3cccnc23)-c2ccccc21	2%	-1%	7.1µM*	?	?
COc1cccc(Cn2nnc(C(=O)NCc3ccc(Cl)cc3Cl)c2N)c1	/	/	0%	7%[9.27 µM]	-20%
Cc1cc(C)n2nc(C(=O)OCC(=O)N3C(C)CCCC3C)nc2n1 (centres undefined)	-1%	-1%	-1%	12%	-5%
O=C(NCc1cccc(F)c1)c1cccc(OC2CCN(C(=O)C3CC3)CC2)c1	-9%	2%	-1%	23µM*	-3%
Cc1ccc(NC(=O)c2cc(S(=O)(=O)N3CCCC(C)C3)cn2C)c(Br)c1 (centres undefined)	/	/	0%	/	7%
O=C(Nc1ccc(N2CCN(Cc3ccccc3F)CC2)cc1)c1ccc([N+](=O)[O-])o1	-1%	6%	?	23µM*	16µM*
O=C1C(Cl)=C(N2CCN(c3ccccc3[N+](=O)[O-])CC2)C(=O)c2ccccc21	-10%	0%	7.9µM*	1%	-22%
Cc1cc(C(=O)CSc2nc(N)cc(=O)[nH]2)c(C)n1-c1ccc(OC(F)F)cc1	-8%	?	3%	18µM*	-18%
COc1cccc(CNC(=O)C2CCCN(S(=O)(=O)N(C)c3ccc(F)cc3)C2)c1OC (centres undefined)	/	/	0%	26µM*	-11%
CCc1ccccc1NC(=O)CSc1nc2ncccc2o1	/	/	0%	/	5%
COc1ccc(-c2[nH]c(-c3ccc(OC)c(OC)c3)nc2SCC(=O)Nc2ccccc2)cc1	/	/	4%	23µM*	?
CCN(CC)CCC(c1cc(OC)c(OC)c(OC)c1)c1c(OC)cc(OC)c2ccc(=O)oc12 (centres undefined)	6%	0%	10%	10%	15µM*!
Cn1nc(C(F)(F)F)c(/C=N/OC(=O)c2ccccc2)c1Sc1ccc(Cl)cc1	2%	1%	0%	15µM*	-7%
COC(=O)c1ccc(S(=O)(=O)N2CCCN(Cc3ccc(F)cc3)CC2)n1C	3%	1%	0%	13µM*	1%
CCN(CC)S(=O)(=O)c1ccc(OCC(=O)NC(=O)Cc2ccccc2)c([N+](=O)[O-])c1	0%	0%	0%	-28%	-2%
COc1ccc(CNC(=O)c2ccc[nH]2)cc1Cl	2%	-2%	0%	12%	-5%
CN1CC=C2C(C#N)=C(N)C(C#N)(C#N)C(CCc3ccccc3)C2C1 (centres undefined)	?	?	4%	-5%	1%
